# Screens deposited in PubChem by Buhrlage Lab, Dana-Farber Cancer Institute and Novartis Institutes for BioMedical Research (Cambridge, Mass).
# Compounds with a hit are over-represented: about 11% of the library has one in this group of screens.
# OTUD3 block: blocks human OTUD3 ubiquitin-rhodamine cleavage; 47,000 compounds, 0.7% hits; Q5T2D3; inhibition, % at 25 µM; purified OTUD3, Ub-rhodamine fluorescence, 2 h
# USP28 inh: blocks human USP28 ubiquitin-rhodamine cleavage; Q96RU2; inhibition, % at 25 µM; 47,000 compounds, 3% hits; AID 1645857; purified USP28, Ub-rhodamine cleavage fluorescence, 30 min
# USP30 inh: blocks human USP30 ubiquitin-rhodamine cleavage | 47,000 compounds, 5.3% hits | AID 1645860 | Q70CQ3 | inhibition, % at 25 µM | purified USP30, Ub-rhodamine cleavage fluorescence
# USP17 inh: human USP17-like deubiquitinase inhibition; inhibition, % at 50 µM; A8MUK1; 47,000 compounds, 6.5% hits; AID 1645855; purified USP17, Ub-rhodamine cleavage fluorescence, 3 h
# Target sequence (A8MUK1 whole entry, looked up): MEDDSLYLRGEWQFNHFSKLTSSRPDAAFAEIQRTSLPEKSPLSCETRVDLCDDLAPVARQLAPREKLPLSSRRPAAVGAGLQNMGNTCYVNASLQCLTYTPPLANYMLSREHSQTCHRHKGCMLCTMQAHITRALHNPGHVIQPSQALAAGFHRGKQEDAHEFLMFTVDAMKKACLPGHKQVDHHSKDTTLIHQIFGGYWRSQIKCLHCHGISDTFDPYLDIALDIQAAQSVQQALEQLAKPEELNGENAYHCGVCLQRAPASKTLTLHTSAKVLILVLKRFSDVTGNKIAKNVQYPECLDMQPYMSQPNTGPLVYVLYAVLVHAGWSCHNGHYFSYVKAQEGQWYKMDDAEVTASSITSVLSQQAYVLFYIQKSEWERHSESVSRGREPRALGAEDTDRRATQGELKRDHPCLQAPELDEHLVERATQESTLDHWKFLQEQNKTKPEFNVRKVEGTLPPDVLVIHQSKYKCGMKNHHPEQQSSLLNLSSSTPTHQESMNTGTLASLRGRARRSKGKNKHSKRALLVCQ
# An asterisk follows results filed as active; i = inactive; / = no result given. Cut-off read from the data, not from the text of the source: active = inhibition above about 30%; inactive = the rest.
SMILES,OTUD3 block,USP28 inh,USP30 inh,USP17 inh
Cc1ccc(CNC(=O)CCc2nnc3c(=O)n(-c4cc(C)cc(C)c4)ccn23)cc1,17,7,-6,24
Cc1ccc2c(c1)C(=O)c1c(O)cccc1C2=O,9,3,11,1
CC(=O)c1cccc(NC(=O)c2ccc3c(c2)CCN3C(=O)C2CC2)c1,-6,23,-17,19
COc1cccc(-c2ccc3nc(C4CCN(C(=O)N(C)C)CC4)nn3c2)c1,6,30*,15,5
NC(=O)c1ccc(NS(=O)(=O)c2ccc(-n3cccn3)cc2)cc1,1,-8,0,4
CC(C)=CCC/C(C)=C/CCC(C)(O)C1Cc2c(c3ccccc3[n+]([O-])c2C)O1 (stereo not drawn),1,7,30*,19
Clc1cccc(COc2ccc(-n3cnnn3)cc2)c1,6,49*,18,12
Cc1nc2cc(-c3noc(-c4cccc5[nH]ccc45)n3)ccc2o1,-6,42*,5,36*
COc1ccc(-n2nc(C)c3c2NC(=O)CC3C(=O)c2ccc(Cl)s2)cc1 (stereo not drawn),-8,-17,-17,-12
Cc1ccc(CC2CCCN(S(=O)(=O)C3CCCC3)C2)cn1 (stereo not drawn),0,/,/,-1
COc1cccc(NC(=O)c2ccc3noc(-c4ccc(Cl)cc4)c3c2)c1,0,0,0,58*
O=C(CSc1ccc2nnc(CCNS(=O)(=O)c3ccccc3)n2n1)NCc1ccccc1Cl,0,-4,13,0
c1ccc(CNc2nn3c(-c4ccncc4)cnc3s2)cc1,5,2,21,51*
O=C(NC1CC1)c1ccc2onc(-c3coc(-c4ccccc4)n3)c2c1,12,5,38*,24
COc1ccc(Cl)cc1NC(=O)COC(=O)C(Cc1c[nH]c2ccccc12)NC(=O)c1ccccc1Cl (stereo not drawn),14,4,31*,20
CCCc1cc(C2CCCN2S(=O)(=O)c2ccc3c(c2)OCCN3C(C)=O)no1 (stereo not drawn),-12,49*,0,-6
CN1CCCN(C(=O)c2c3c(NCc4ccccc4)ncnc3n3ccccc23)CC1,-86,-120,-411,-103
Cc1cc(-c2ccc(S(=O)(=O)NCc3ccccc3C)s2)on1,16,19,37*,35*
CCOc1ccc(Oc2ccc(NC(=O)COc3ccc(C(=O)c4ccccc4)cc3)cc2)cc1,-6,3,16,7
CCCn1c(=O)c2nscc2n(CC(=O)NCc2ccccc2)c1=O,-10,-5,-12,-10
CN1C[C@H]2CCN(C(=O)c3ccccn3)CC[C@H]2S1(=O)=O,-6,-5,-10,-11
Cc1ccc(CNC(=O)CCc2nnc3c(=O)n(-c4ccc(C)c(C)c4)ccn23)cc1,27,33*,40*,32*
COc1ccccc1Nc1nc(N)c(C(=O)c2ccccc2F)s1,-6,-17,-27,-2
CN1CCCC(OC(=O)c2cccc(Cl)c2)C1 (stereo not drawn),10,5,24,15
CSc1ccccc1C(=O)Nc1nc(-c2ccncc2)cs1,14,4,34*,55*
SMILES,OTUD3 block,USP28 inh,USP30 inh,USP17 inh
Cc1nc(SCC(=O)Nc2ccc(C)c(Cl)c2)c2oc3ccccc3c2n1,11,11,39*,44*
COc1ccc(CNC(=O)NC2CCN(c3ccc(F)cc3)C2=O)cc1 (stereo not drawn),-1,0,4,6
Cc1ccc(C(=O)N2CCC3(CC2)CC2(CO3)Nc3ccccc3-n3cccc32)cn1 (stereo not drawn),-39,-42,-184,29
COc1ccc2c(c1)CCc1c-2n[nH]c1C(=O)N1CCN(c2ncccn2)CC1,-4,-2,-1,0
Cc1ccc(CNC(=O)[C@H](C)NC(=O)N2CCn3c2nc2ccccc23)cc1,21,47*,80*,65*
Cc1ccc(NC(=O)Cn2c(C)nc3c(-c4ccncc4)nsc3c2=O)cc1,-59,-63,-272,-110
COc1cccc(NC(=O)N2CCN(C3=CC4=NC(C)CN4C=N3)CC2)c1 (stereo not drawn),5,20,0,-6
CSc1cccc(NC(=O)C2C3C=CC4(O3)C2C(=O)N(CCc2ccccc2)C4C(=O)NC2CCCCC2)c1 (stereo not drawn),11,0,-1,10
O=C(COc1ccc2ccccc2c1)Nc1cccc2ccccc12,8,19,46*,65*
O=C(CCCc1nnc2c(=O)n(-c3cccc(F)c3)ccn12)NCc1ccc(Cl)cc1,-7,-10,-38,35*
COc1ccc(C(=O)Nc2cc(-c3ccccn3)no2)cn1,15,63*,20,5
CCCn1c(=O)[nH]c2c(C(=O)N3CCCCC3)snc2c1=O,-8,-6,2,-5
Cc1cccc(C(=O)Nc2nc3c(s2)CCC3)c1,14,38*,13,0
COc1ccc(C(=O)CSc2nnc(-c3cc4cccc(OC)c4o3)n2C)cc1OC,-4,0,53*,18
COc1nc(OC)nc(N2CCC(NC(=O)C(Cc3ccccc3F)NC(C)=O)CC2)n1 (stereo not drawn),3,5,42*,14
O=C(NC1CCCC1)N1CCC(Oc2cc(N3CCCC3)ncn2)C1 (stereo not drawn),0,-3,-11,1
Cc1cc(NC(=O)c2cc(-c3cccnc3)n[nH]2)ccc1Br,18,48*,68*,33*
CC1(C)CC(NC(=O)c2nc(-c3ccc(F)cc3)no2)CC(C)(C)N1,11,6,34*,16
CCc1cc(=O)n(CC(=O)Nc2ccc(F)c(F)c2)c(N2CCOCC2)n1,9,5,-1,5
CCCn1c(=O)n(CC(=O)c2ccc(Cl)cc2)c2c(C(N)=O)nc(-c3ccco3)nc21,-34,-36,-183,38*
O=C(COc1ccc(Cl)cc1-n1cnnc1)Nc1cccc(O)c1,-27,-43,-138,-46
CSc1cccc(C(=O)Nc2sc3c(c2C(N)=O)CCC(C)C3)c1 (stereo not drawn),-4,-4,3,6
O=C(COc1ccc(N2CC(C(=O)NCc3ccc4c(c3)OCO4)CC2=O)cc1)Nc1ccc(Cl)cc1 (stereo not drawn),10,5,15,36*
Cc1cc(OCC(=O)Nc2c(C)cccc2C)nc(N2CCCCCC2)n1,8,5,9,30*
COc1ccc(C2NC3=NCN(C(C)C)CN3c3nc4ccccc4n32)cc1 (stereo not drawn),20,12,33*,12
CC(=O)/C=C/C1(O)C(C)=CC(=O)CC1(C)C (stereo not drawn),9,6,33*,11
CC(C)CCN1Cc2c(C(=O)NCc3ccccc3)ncn2-c2ccccc2S1(=O)=O,26,23,42*,19
CCc1cccc(-n2nc(C)c3c2NC(=O)CC3C(=O)c2ccc(C)s2)c1 (stereo not drawn),0,-4,0,17
O=C(Cn1c(=O)n(CCC(=O)NC2CCCC2)c(=O)c2ccccc21)Nc1ccccc1F,10,3,19,14
